Data as given in ChEMBL document CHEMBL3988442, “University of Dundee, Small-Polar-MMV Screening Library” (2021).

Key:
[1] = target: T1, Aspartate--tRNA(Asp/Asn) ligase (Mycobacterium tuberculosis (strain ATCC 25618 / H37Rv)) (UniProt P9WFW3); assay: Assay for Asp RNA synthetase-1 from Mycobacterium tuberculosis; format: functional; set-up: scale not given: direction of the effect not stated beside the values; conditions: 30 µM; note: in the data most compounds retested in dose-response had high values
T1 sequence (whole entry): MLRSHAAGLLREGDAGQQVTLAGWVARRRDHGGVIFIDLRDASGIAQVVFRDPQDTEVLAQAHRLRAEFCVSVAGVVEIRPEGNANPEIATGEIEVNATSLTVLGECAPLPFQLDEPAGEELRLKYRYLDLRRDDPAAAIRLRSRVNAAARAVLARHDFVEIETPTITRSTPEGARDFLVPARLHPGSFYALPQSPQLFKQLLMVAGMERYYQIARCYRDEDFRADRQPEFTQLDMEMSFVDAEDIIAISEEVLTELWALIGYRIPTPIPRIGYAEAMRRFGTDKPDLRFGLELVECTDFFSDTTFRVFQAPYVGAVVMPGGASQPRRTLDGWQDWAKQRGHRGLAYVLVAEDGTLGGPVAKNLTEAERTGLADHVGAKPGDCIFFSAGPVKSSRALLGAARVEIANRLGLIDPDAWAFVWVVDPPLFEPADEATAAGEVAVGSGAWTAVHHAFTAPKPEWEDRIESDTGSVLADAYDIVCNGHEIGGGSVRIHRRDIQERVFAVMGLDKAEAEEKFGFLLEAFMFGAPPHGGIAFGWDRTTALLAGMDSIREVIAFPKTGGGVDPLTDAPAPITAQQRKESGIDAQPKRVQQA

[2] = target: Shiga toxin 2 (Escherichia coli O157:H7) (UniProt P09385+P09386); assay: E. coli 0.157:H7 Shiga Toxin SOP - stx2 screening assay; format: functional; set-up: scale not given: direction of the effect not stated beside the values; conditions: 30 µM

Row | SMILES | Percent Effect [1] [%] | Percent Effect [2] [%]
1 | O=C(NCCN1CCNCC1)c1nc2ccccc2c(=O)[nH]1 | 2.9 | -55.8
2 | N#Cc1ccc(CN2CCN(C(=O)C3CCC3)[C@@H]3CS(=O)(=O)C[C@@H]32)cc1 | -2.41 | -34.5
3 | CN(Cc1ccc(F)cc1)C(=O)Cn1nc(-c2ccc(F)cc2)oc1=O | 5.72 | -25.7
4 | O=S(=O)(NCC1CCN(c2cnccn2)CC1)c1c(F)cccc1F | -2.55 | 4.65
5 | Cc1ccccc1CSc1nc(N)cc(N2C[C@H](O)[C@@H](N(C)C)C2)n1 | 3.57 | 14.8
6 | CN(C(=O)NCCCN1CCCC1)C1CCN(c2ccccc2)C1=O (stereo not given) | -0.189 | 24.2
7 | Cc1cnn(CC2CN(CC(=O)NCCc3cccs3)CCO2)c1 (stereo not given) | -11.2 | 6.55
8 | CCOc1ccc(CC(CNC(=O)c2ccoc2)C(N)=O)cc1 (stereo not given) | -3.95 | -12.5
9 | CSC(C)C(=O)NCCCc1cc(N)n(-c2ccccc2)n1 (stereo not given) | -3.65 | -1.83
10 | N#Cc1ccccc1OCCN1CCCCC1Cn1cncn1 (stereo not given) | 3.26 | 5.17
11 | OCCOc1nc(-c2ccccc2Cl)no1 | -8.6 | -16.2
12 | CCOC(=O)N1CCN(C(=O)CCn2ccc3c(OC)cccc32)CC1 | 0.389 | -14.3
13 | CC1CCCN(Cc2c(C3CCOCC3)[nH]c3ncccc23)C1 (stereo not given) | 3.59 | 12.7
14 | CCOc1ccc(NC(=O)CN2CCN(c3nccn3C)CC2)cc1 | -3.86 | -64.8
15 | CC(C)n1ncc2cc(NC(=O)N3CCC(N4CCCC4)C3)cnc21 (stereo not given) | -5.1 | -51.5
16 | O=C(CN(Cc1ccccc1)CC1CCOCC1)NC(=O)NC1CC1 | 0.182 | -31.8
17 | Cn1ccc(CN2CCC(COC3CCCC3)CC2)cc1=O | -0.509 | -19.3
18 | Cc1cc(-c2cnc(N3CCNC(=O)C3)nc2-c2ccc(C)o2)on1 | -1.93 | -18.2
19 | Cc1cc(CN(C)C(=O)c2cc3c([nH]c2=O)CCCC3=O)no1 | 2.54 | 20.8
20 | CCN1Cc2c(C(=O)NCC3CC3)ncn2-c2ccccc2S1(=O)=O | -3.35 | 8.11
21 | CCn1cc2c(n1)CN(Cc1ccncc1)CC2COCC1CC1 (stereo not given) | 1.43 | -18.6
22 | CC(NCC1=Cc2cc(Cl)ccc2OC1)c1nnc2n1CCCC2 (stereo not given) | 1.06 | -9.58
23 | CC(CNC(=O)Nc1ccc(N(C)C)nc1)Cn1cccn1 (stereo not given) | 5.91 | -40.9

Row | SMILES | Percent Effect [1] [%] | Percent Effect [2] [%]
24 | COc1ccc(OC)c(NC(=O)c2nc3ccccc3n(C)c2=O)c1 | 1.01 | -23.2
25 | O=C(c1ccc(-n2cccn2)nc1)N1CCC(Nc2cccnn2)CC1 | -2.94 | 26.9
26 | O=C(c1cc(Cl)c2c(c1)OCCO2)N1CCCC(n2cncn2)C1 (stereo not given) | -7.78 | 10.4
27 | CCc1ncncc1C(=O)N1CCN(Cc2ccco2)CC1 | 3.68 | 8.73
28 | Fc1cccc(N2CCCC3(C2)CN(c2ncccn2)CCO3)c1 (stereo not given) | 2.81 | -2.38
29 | CC(C)c1nnc2n1CCN(C(=O)CN1CCc3sccc3C1)C2 | -0.1 | -16.2
30 | Cc1nc(CN2CCCC(CCc3c(F)cccc3F)C2)c[nH]1 (stereo not given) | -1.36 | -14.3
31 | O=C(Nc1cccc(CN2CCOC2=O)c1)N1CCSCC1 | -4.15 | -52.5
32 | O=C(c1c[nH]c(=O)c(Cl)c1)N1C[C@@H]2CC[C@H](C1)N(Cc1ccccc1)C2 | -1.71 | 3.61
33 | CCn1cnnc1C1CCN(C(=O)COc2ccccc2)CC1 | -1.18 | -10
34 | CCN(CC)C(=O)c1nnn(-c2ccc(C)cc2)c1C1CC1 | -1.37 | -1.32
35 | COc1cccc2c1ccn2CCC(=O)N1CCCC(C(=O)O)C1 (stereo not given) | 6.53 | -30.4
36 | COCc1noc(C2(c3ccc(OC)cc3)CCOCC2)n1 | -1.75 | 1.38
37 | Cc1cc(N(C)Cc2noc(C)n2)n2nc(C)c(C)c2n1 | -0.251 | -8.78
38 | O=C(c1cc(F)ccc1F)C1CCN(C(=O)c2cccnc2O)CC1 | -2.36 | 27.8
39 | Cc1ccccc1-n1ncc(C(=O)N2CCCC2c2cnn(C)c2)c1C (stereo not given) | 0.583 | 10.1
40 | Cc1nc(C2CCCCN2C(=O)c2ccccc2)ncc1C(=O)N(C)C (stereo not given) | -6.63 | -5.42
41 | CCN(Cc1nc2c(cnn2C)c(=O)[nH]1)c1ccc(OC)c(OC)c1 | 2.9 | -61.1
42 | CCCc1n[nH]c(C2CN(Cc3nnc(C4CC4)o3)CCO2)n1 (stereo not given) | -8.48 | -20.6
43 | c1ccc(-c2noc(CNC3CCc4ncnn4C3)n2)nc1 (stereo not given) | 0.903 | 16.9
44 | CC(C)n1c(=O)nc2n1C(=O)N(c1ccccc1)C2 | 2.04 | 0.0543
45 | O=C(c1ccc(F)cc1)N1CCN2C[C@H](OCc3ccccn3)C[C@H]2C1 | -1.3 | 10.7
